The panel holds about 83,000 compounds, 20% with a hit somewhere; the sample as a whole holds those more often.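 Single-concentration screen, 48 h exposure, 96-well plates. Endpoint: percent growth. Below 10 = active.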 Unmarked numbers belong to inactive results. Active and inactive are the calls of the source.
Legend:
Assay in all cases: NCI-60 one-dose screen, 48 h (100 = growth as untreated, 0 = no growth, -100 = all killed)
Settings in all cases: 10 µM unless noted
[1] = system: NCI-H23 lung
[2] = system: NCI-H226 lung
[3] = system: NCI-H322M lung
[4] = system: HOP-62 NSCLC
[5] = system: NCI-H460 lung
[6] = system: NCI-H522 lung
[7] = system: A549/ATCC NSCLC
[8] = system: 786-0 renal
[9] = system: COLO 205 colon
[10] = system: HOP-92 NSCLC

SMILES	growth [1]	growth [2]	growth [3]	growth [4]	growth [5]	growth [6]	growth [7]	growth [8]	growth [9]	growth [10]
COc1ccc(C2=C/C(=C\c3ccccc3O)C(=O)N2Cc2ccccc2)cc1	85.9%	94.9%	77.8%	89.7%	90%	51.3%	74%	90%	102%	–
NCCNc1ccc([N+](=O)[O-])cc1	112%	99.5%	112%	104%	111%	94.9%	108%	99.5%	120%	–
COC(=O)c1sc(-c2ccc(C)cc2)cc1O	99.1%	109%	94.2%	109%	101%	105%	103%	96.7%	107%	–
O=C(Nc1ncc(Cc2cc(C(F)(F)F)ccc2Cl)s1)C(=S)N1CCOCC1	89.8%	88.3%	94.6%	93%	100%	74.7%	–	94.6%	96.4%	–
CCOC(=O)/C(=C\c1ccccc1Cl)P(=O)(OCC)OCC	46.6%	66.4%	75.4%	118%	61.9%	34%	–	75.8%	52.9%	60%
COc1cccc(C(=O)Nc2cccc(NC(=O)c3ccccn3)c2)c1	93.7%	112%	98.1%	102%	114%	89.8%	97.5%	85.6%	120%	–
Cc1ccc(C2(C)NC(=O)N(CC(=O)Nc3cccc(C)c3)C2=O)cc1 (configuration not stated)	96.5%	84.5%	102%	102%	97.8%	77.2%	101%	104%	116%	–
COc1ccc(C(c2cc(OC)c(OC)c(OC)c2)n2cncn2)cc1O (configuration not stated)	39.9%	73.4%	51.5%	32.2%	9.82% (active)	12.8%	–	28.1%	-1.65% (active)	43.9%
O=C(CN1C(=O)c2ccccc2S1(=O)=O)Nc1nc(-c2cc3ccccc3oc2=O)cs1	110%	94.4%	97.3%	105%	105%	92.2%	104%	91.8%	117%	–
COc1ccc(-c2cc(-c3ccc(Nc4nc(Nc5ccc(Cl)cc5)nc(Nc5ccc(Cl)cc5)n4)cc3)no2)cc1	66.5%	110%	79.5%	100%	74.8%	84.5%	–	80.6%	79.5%	-28.6% (active)
CC(C)(C)n1cc(-c2ccnc(NCCNS(=O)(=O)c3cccc4ccccc34)c2)c(-c2cccc(O)c2)n1	69.7%	75.3%	89.6%	88.2%	55.9%	61.9%	62.7%	64.3%	-33.1% (active)	–
CCN1C(=O)N(CC)C2C1NN=c1s/c(=C3\C(=O)N(C)c4ccccc43)c(=O)n12 (configuration not stated)	37%	96.7%	48.4%	29.8%	6.21% (active)	21.7%	35.1%	36.9%	8.01% (active)	–
CCCCCCCC/C=C\CCCCCCCCOc1ccc(CC(=O)NCC[N+]2(C)CCCC2)cc1	58.7%	66.4%	88.5%	22.5%	25.3%	48.7%	73.7%	48.6%	-74.1% (active)	–
CCOC(=O)C1=C(C)N(C)C(=O)N(C)C1c1ccccc1 (configuration not stated)	96.7%	93.3%	98.6%	81.7%	101%	86.9%	104%	100%	98.5%	–
COCCn1cc(-c2nc(-c3cc4cccnc4n3C)cs2)c2cc(OC)ccc21	32.6%	46.6%	26%	47.2%	19.2%	41.9%	40.6%	66.8%	50.4%	–
Cc1cc([N+](=O)[O-])ccc1NC(=O)c1ccc2c(c1)nc(-c1ccccc1)n2C1CCCCC1	91.5%	93%	80%	91.8%	87.3%	63.1%	78.8%	86.7%	73.2%	–
COc1ccc(-c2csc(NC(=O)CSc3nc(C)cc(=O)[nH]3)n2)cc1	91.1%	111%	106%	118%	107%	86.7%	104%	102%	116%	–
COC(=O)[C@H]1Cc2c([nH]c3ccccc23)[C@H](c2ccc3c(c2)OCO3)N1	99.7%	98.5%	98.9%	107%	106%	83.2%	105%	98.5%	118%	–
CCOC(=O)c1c(N)sc2cc(O)ccc12	95.2%	110%	91.1%	104%	112%	80%	99.7%	104%	112%	–
CCN(CC)CCCNC(=O)c1c2c(n3ccccc13)C(=O)c1ncccc1C2=O	-38.7% (active)	-34.9% (active)	-49% (active)	-69% (active)	-44.4% (active)	-79% (active)	-65.3% (active)	3.22% (active)	-95.6% (active)	–
COc1cccc(/C=C/C(=O)/C=C(/C=C/c2cccc(OC)c2OC)OB(F)F)c1OC	44.2%	107%	92.5%	80.3%	90.7%	17.4%	88.7%	45.1%	32.9%	–
N#Cc1c(-c2ccc(F)cc2)cc(-c2cccc(Cl)c2)[nH]c1=O	62.8%	54.1%	75.2%	28%	86.8%	57.9%	–	42.1%	116%	29.7%
Cc1cc2c(C(C)C)c(O)c(O)c(/C=N/O)c2c(O)c1-c1c(C)cc2c(C(C)C)c(O)c(O)c(/C=N/O)c2c1O	27.3%	33.2%	35.9%	11.8%	2.59% (active)	-25.7% (active)	4.66% (active)	22.2%	2.49% (active)	–
CC(=O)Cc1nsc(NC(=O)c2cc(-c3cc(Cl)ccc3Cl)oc2C)n1	99.5%	94.5%	104%	102%	103%	90.2%	98.8%	97%	115%	–
C#CCOc1ccc(C2=NN(C)C3N=C(Cl)c4ncn(C)c4N23)cc1OCC#C (configuration not stated)	89.7%	83.4%	90.2%	95.5%	105%	87.3%	104%	105%	102%	–
CCCCCCCCNC(=O)[C@@H](N)CSCOC(C)=O	87.4%	104%	89.8%	66.7%	72.9%	90.6%	–	106%	109%	122%
O=C(/C=C/c1ccc(Cl)cc1)c1ccc(-n2cc(CN3CCN(c4cc5c(cc4F)c(=O)c(C(=O)O)cn5C4CC4)CC3)nn2)cc1	85.4%	76.3%	78.1%	85.5%	82.2%	79.1%	–	78.1%	97.1%	84.8%

From PubChem BioAssay (NCI)
